Inconclusive results are not listed. A call without a number means that no potency is given here. Calls of active or inactive are those of the source. Unless noted, calls follow the shape of the full dose curve.

This is an account of results in PubChem BioAssay (Tox21).

Beta-2 adrenergic receptor (Homo sapiens), sequence (P07550 whole entry, looked up): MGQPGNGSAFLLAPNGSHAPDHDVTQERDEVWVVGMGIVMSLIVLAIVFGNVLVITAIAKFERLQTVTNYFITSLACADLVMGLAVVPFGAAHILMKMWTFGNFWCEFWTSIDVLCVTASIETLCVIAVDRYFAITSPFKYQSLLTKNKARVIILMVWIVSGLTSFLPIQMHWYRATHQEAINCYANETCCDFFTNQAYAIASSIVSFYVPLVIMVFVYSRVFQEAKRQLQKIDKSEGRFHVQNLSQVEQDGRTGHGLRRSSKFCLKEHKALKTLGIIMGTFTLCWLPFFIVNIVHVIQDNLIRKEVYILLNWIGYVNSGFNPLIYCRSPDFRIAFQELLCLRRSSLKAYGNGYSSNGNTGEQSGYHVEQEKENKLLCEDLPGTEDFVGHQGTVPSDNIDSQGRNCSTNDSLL
D(2) dopamine receptor (Homo sapiens), sequence (P14416 whole entry, looked up): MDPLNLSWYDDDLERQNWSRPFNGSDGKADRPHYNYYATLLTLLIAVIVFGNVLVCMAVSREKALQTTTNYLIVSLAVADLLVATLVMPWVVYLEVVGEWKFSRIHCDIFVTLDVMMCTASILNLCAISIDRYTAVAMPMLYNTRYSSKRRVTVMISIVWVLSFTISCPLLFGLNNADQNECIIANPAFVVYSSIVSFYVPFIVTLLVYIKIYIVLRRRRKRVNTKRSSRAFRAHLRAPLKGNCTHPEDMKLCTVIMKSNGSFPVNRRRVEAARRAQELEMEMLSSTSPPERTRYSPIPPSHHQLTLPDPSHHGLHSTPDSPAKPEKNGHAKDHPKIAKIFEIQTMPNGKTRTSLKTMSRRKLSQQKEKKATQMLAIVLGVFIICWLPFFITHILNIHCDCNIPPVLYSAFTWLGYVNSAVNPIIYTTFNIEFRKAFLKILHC

The first assay concerns the target Beta-2 adrenergic receptor (Homo sapiens) (UniProt P07550). Briefly: Adrenergic beta2 receptor (ADRB2) small molecule agonists, cell-based qHTS assay (AID 1963593).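 Also: CHO cells stably overexpressing human ADRB2.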 To be noted: CHO-ADRB2 cells, cAMP HTRF, 30 min; series mostly up to 92.4 µM. The method, boiled down: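 CHO cells stably over-expressing ADRB2 were plated overnight at 37C, then dosed with compounds plus a stimulation mix containing 100uM IBMX and 25uM Ro-20-1724 for 0.5hr at room temperature. cAMP was measured by HTRF competition, 1hr.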
In general terms: In qHTS, concentration-response curves come from the screen itself.
As for `O=Cc1cccc([N+](=O)[O-])c1`, the Potency entry was “inactive”.

For the compound `COc1ccc2cc(C=O)ccc2c1`, the Potency entry was “inactive”.

Take `CC(O)CCCCn1c(=O)c2c(ncn2C)n(C)c1=O` (centres undefined): the Potency entry was “inactive”.

Regarding `NC(=O)CCCCC(N)=O`, the Potency entry was “inactive”.

As to `NCC1CCCC(CN)C1` (centres undefined), the Potency entry was “inactive”.

With `CC(=O)CC(=O)Nc1ccc2[nH]c(=O)[nH]c2c1`, the Potency result was “inactive”.

As for `CCCCCCCCCCCC[N+](C)(C)CCCS(=O)(=O)[O-]`, the Potency entry was “inactive”.

As for `CC(C)=C1CC[C@@H](C)CC1=O`, the Potency result was “inactive”.

As to `O=C(O)c1ccc([N+](=O)[O-])cc1`, the Potency entry is “inactive”.

`CC(=O)NCCO`: the Potency result was “inactive”.

Take `COc1ccc(Cl)cc1C`: the Potency entry was “inactive”.

For `Nc1ncnc2c1ncn2Cc1c(F)cccc1Cl`, the Potency entry is “inactive”.

As to `O=C1OC(CN2CCOCC2)CN1/N=C/c1ccc([N+](=O)[O-])o1` (centres undefined), the Potency result is “inactive”.

On to `N[C@H]1C(O)O[C@H](CO)[C@@H](O)[C@@H]1O` (some centres undefined), for which the Potency result is “inactive”.

Take `C=C(C)[C@H]1CC=C(C)CC1`: the Potency result was “inactive”.

As to `CC1=CC[C@@H](C(C)(C)O)CC1`, the Potency entry is “inactive”.

For the compound `CC(COC(=O)c1ccccc1)OC(=O)c1ccccc1` (centres undefined), the Potency entry was “inactive”.

As to `F[Si-2](F)(F)(F)(F)F`, the Potency result was “inactive”.

Turning to `O=C(O)CONC(=O)c1ccccc1`, the Potency result was “inactive”.

Turning to `OCC1CC2CC1C1CCC(CO)C21` (centres undefined), the Potency result is “inactive”.

On to `O=C1CCC(=O)N1`, for which the Potency entry was “inactive”.

As to `CCC(=O)OC/C=C(\C)CCC=C(C)C`, the Potency result was “inactive”.

With `CC(O)CNCC(C)O` (centres undefined), the Potency result is “inactive”.

As for `OCc1ccccc1O`, the Potency result is “inactive”.

Regarding `CCOC(=O)c1cccc(N)c1`, the Potency result was “inactive”.

On to `CNCCO`, for which the Potency result is “inactive”.

For `N#CCN(CC#N)CCN(CC#N)CC#N`, the Potency entry is “inactive”.

As to `CCCOCCOCCOCCO`, the Potency result is “inactive”.

A further assay concerns the target D(2) dopamine receptor (Homo sapiens) (UniProt P14416). Briefly: Dopamine D2 receptor (DRD2) small molecule agonists, cell-based qHTS assay (AID 1963594). Also: nearly all actives have a fitted effect of over 35% in size. To be noted: HEK293-DRD2 cAMP HTRF, agonist mode, 30 min; series mostly up to 92.4 µM. The procedure, abridged:
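HEK293 cells stably expressing DRD2 were cultured 24 h at 37 C, then given Ro20-1724 (0.1 mM final) and compounds for 10 min at room temperature. NKH477 (200nM) was then added for 30 min. cAMP was read by HTRF.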
As to `CC(COCCO)OCCO` (centres undefined), the Potency entry is “inactive”.

Turning to `NC(=O)N[C@@H](CCC(=O)O)C(=O)O`, the Potency entry was “inactive”.

Turning to `NC(=O)CCCCC(N)=O`, the Potency result is “inactive”.

For `CC(=O)CC(=O)Nc1ccc2[nH]c(=O)[nH]c2c1`, the Potency entry was “inactive”.

On to `Oc1ccc(O)c2c(O)cccc12`, for which the Potency result is “inactive”.

`CCCOC(C)=O`: the Potency result was “inactive”.

As to `CC(C)=C1CC[C@@H](C)CC1=O`, the Potency result is “inactive”.

With `O=C(O)c1ccc([N+](=O)[O-])cc1`, the Potency result is “inactive”.

For the compound `C=CCCCCCCCCC(=O)OCCCC`, the Potency entry was “inactive”.

For the compound `NNC(=O)c1cccc(C(=O)NN)c1`, the Potency result is “inactive”.

As for `O=C(C(=O)c1ccco1)c1ccco1`, the Potency entry is “inactive”.

Turning to `NC(=S)Nc1cccc2ccccc12`, the activation was 2.03% [at 8.39 µM] (inactive).

For `NCCOCCN`, the Potency result is “inactive”.

Take `CCCCCCCCCCCCCCC(=O)O`: the Potency entry was “inactive”.

As for `CC(COC(=O)c1ccccc1)OC(=O)c1ccccc1` (centres undefined), the Potency entry was “inactive”.

On to `F[Si-2](F)(F)(F)(F)F`, for which the Potency entry is “inactive”.

With `NNS(=O)(=O)c1ccc(Oc2ccc(S(=O)(=O)NN)cc2)cc1`, the Potency result is “inactive”.

Take `O=C(O)CONC(=O)c1ccccc1`: the Potency entry is “inactive”.

As for `OCC1CC2CC1C1CCC(CO)C21` (centres undefined), the Potency entry is “inactive”.

With `O=C1CCC(=O)N1`, the Potency entry was “inactive”.

Regarding `OCc1ccccc1O`, the Potency entry is “inactive”.

Take `N#CCN(CC#N)CCN(CC#N)CC#N`: the Potency entry is “inactive”.

Take `CCCOCCOCCOCCO`: the Potency entry was “inactive”.

Another assay shares this target. As to the kind of experiment: Dopamine D2 receptor (DRD2) small molecule antagonists, cell-based qHTS assay (AID 1963595; active = well fitted inhibition curve with a large enough effect in the signal ratio in the repeat runs, with a control signal flat; the % refers to the signal ratio). Particulars: HEK293-DRD2 cAMP HTRF antagonist mode; series mostly up to 92.4 µM. The procedure, abridged: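 Human DRD2 antagonist qHTS measuring cAMP by HTRF. The cells are exposed to compound for 10 min, then to NKH477 (200 nM) and quinpirole (12 nM) for 30 min at RT, with Ro20-1724 (0.1 mM) present throughout.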
As for `O=Cc1cccc([N+](=O)[O-])c1`, the Potency entry was “inactive”.

As for `COc1ccc2cc(C=O)ccc2c1`, the Potency result is “inactive”.

Consider `CC(O)CCCCn1c(=O)c2c(ncn2C)n(C)c1=O` (centres undefined), for which the Potency entry was “inactive”.

Take `NC(=O)CCCCC(N)=O`: the Potency entry is “inactive”.

Turning to `NCC1CCCC(CN)C1` (centres undefined), the Potency entry was “inactive”.

As for `CC(=O)CC(=O)Nc1ccc2[nH]c(=O)[nH]c2c1`, the Potency result is “inactive”.

As for `CCCCCCCCCCCC[N+](C)(C)CCCS(=O)(=O)[O-]`, the Potency entry is “inactive”.

With `CC(C)=C1CC[C@@H](C)CC1=O`, the Potency entry was “inactive”.

`O=C(O)c1ccc([N+](=O)[O-])cc1`: the Potency result is “inactive”.

In the case of `CC(=O)NCCO`, the Potency entry was “inactive”.

On to `COc1ccc(Cl)cc1C`, for which the Potency entry is “inactive”.

Consider `Nc1ncnc2c1ncn2Cc1c(F)cccc1Cl`, for which the Potency result was “inactive”.

`O=C1OC(CN2CCOCC2)CN1/N=C/c1ccc([N+](=O)[O-])o1` (centres undefined): the Potency result was “inactive”.

Regarding `N[C@H]1C(O)O[C@H](CO)[C@@H](O)[C@@H]1O` (some centres undefined), the Potency entry is “inactive”.

In the case of `C=C(C)[C@H]1CC=C(C)CC1`, the Potency entry is “inactive”.

In the case of `CC1=CC[C@@H](C(C)(C)O)CC1`, the Potency result was “inactive”.

For `CC(COC(=O)c1ccccc1)OC(=O)c1ccccc1` (centres undefined), the Potency result is “inactive”.

In the case of `F[Si-2](F)(F)(F)(F)F`, the Potency result is “inactive”.

For the compound `O=C(O)CONC(=O)c1ccccc1`, the Potency entry is “inactive”.

On to `OCC1CC2CC1C1CCC(CO)C21` (centres undefined), for which the Potency entry is “inactive”.

On to `O=C1CCC(=O)N1`, for which the Potency entry was “inactive”.

As for `CCC(=O)OC/C=C(\C)CCC=C(C)C`, the Potency result was “inactive”.

On to `CC(O)CNCC(C)O` (centres undefined), for which the Potency result is “inactive”.

As for `OCc1ccccc1O`, the Potency entry was “inactive”.

Regarding `CCOC(=O)c1cccc(N)c1`, the Potency result was “inactive”.

For `CNCCO`, the Potency entry is “inactive”.

As to `N#CCN(CC#N)CCN(CC#N)CC#N`, the Potency entry was “inactive”.

Consider `CCCOCCOCCOCCO`, for which the Potency entry was “inactive”.
